The structures appear in SMILES notation. Records with an inconclusive call do not appear. A number with no mark means an inactive call. Calls come from the whole dose curve; tested in HEK293 reporter line.
% is set by controls: 0 for no effect and ±100 for the full control effect.

The test in a line: qHTS for Inhibitors of the Functional Ribonucleoprotein Complex (vRNP) of Lassa (LASV) Arenavirus: LASV Primary Screen - GLuc reporter signal (AID 1347082). Note: nearly all actives have a fitted effect of over 60% in size. The settings on record: LASV minigenome vRNP, Gaussia luciferase reporter; series mostly up to 57.5 µM; activity change, negative = inhibition: at the top concentration.
As to `C=CCCCCCCCCCCCC(O)CC(O)COC(C)=O` (stereo not drawn), the “activity change, negative = inhibition” value is 2%.
Turning to `CC1=CC[C@@]23C[C@@H]1C(C)(C)[C@@H]2CC[C@H]3C`, the “activity change, negative = inhibition” value was -2.66% [at 115 µM].
Regarding `CCCCC[C@H](O)C=C[C@H]1[C@H](O)CC(=O)[C@H]1CCCCCCC(=O)O`, the “activity change, negative = inhibition” value is 24.9%.
For `NC1=NCCCC1`, the “activity change, negative = inhibition” value is -1.01%.
Regarding `CC(O)C(C)O` (stereo not drawn), the “activity change, negative = inhibition” value was -2.49% [at 115 µM].
For the compound `CCCC(=O)OCCC(C)CCC=C(C)C` (stereo not drawn), the “activity change, negative = inhibition” value is -5.03% [at 115 µM].
In the case of `COc1cc2c(c(OC)c1OC)-c1c(cc3c(c1OC)OCO3)CC(C)C(C)(O)C2OC(=O)c1ccccc1` (stereo not drawn) it was -13.7% [at 24.7 µM]; in that of `COC(=O)c1ccc(=O)c2nc3/c(=C/O)c(O)cc(=O)c3[nH]c12`, 9.32%.
In the case of `CSCC[C@@H](N)C(=O)O`, the “activity change, negative = inhibition” value was 1.18%.
Next, `COc1cc(O)c2c(=O)c3c(O[C@H]4O[C@@H](CO)[C@H](O)[C@@H](O)[C@@H]4O)ccc(O)c3oc2c1`: 7.75%; `CC(=O)OCC(=O)[C@@]1(O)CC[C@H]2[C@@H]3CCC4=CC(=O)C=C[C@]4(C)[C@@H]3[C@@H](O)C[C@@]21C`: -13.6%.
For `CCC1(CC)C(=O)NC(=O)N(c2ccccc2)C1=O`, the “activity change, negative = inhibition” value is 18.1%.
In the case of `COc1cc2c(c(OC)c1OC)-c1c(cc(OC)c(OC)c1OC)CC(C)C(C)C2` (stereo not drawn) it was -3.85%; in that of `CCCO`, -7.37% [at 115 µM]; in that of `COc1ccc(C[C@@H]2c3cc(O)c(OC)cc3CCN2C)cc1O`, 8.19%.
`O=C(O)COc1ccc(Cl)cc1CO`: the “activity change, negative = inhibition” value is 6.39%.
As to `CC(C)C1=CC2=CC[C@@H]3[C@](C)(CCC[C@@]3(C)C(=O)O)[C@H]2CC1`, the “activity change, negative = inhibition” value is 2.83% [at 115 µM].
For `CSC(=S)NCc1c[nH]c2ccccc12`, the “activity change, negative = inhibition” value is 3.83%.
With `N#CC(=C(N)Sc1ccc(N)cc1)c1ccccc1C(F)(F)F`, the “activity change, negative = inhibition” value was -4.51%.
As to `Nc1nc2c(ncn2[C@@H]2O[C@H](CO)[C@@H](O)[C@@H]2O)c(=O)[nH]1`, the “activity change, negative = inhibition” value was 1.1%.
Next, `COc1ccc2[nH]cc(CCO)c2c1`: -4.85%; `CC(C)=CCC[C@](C)(O[C@@H]1O[C@H](CO)[C@@H](O)[C@H](O)[C@H]1O)[C@H]1CC[C@]2(C)[C@@H]1[C@H](O)C[C@@H]1[C@@]3(C)CC[C@H](O[C@@H]4O[C@H](CO)[C@@H](O)[C@H](O)[C@H]4O[C@@H]4O[C@H](CO)[C@@H](O)[C@H](O)[C@H]4O)C(C)(C)[C@@H]3[C@@H](O)C[C@]12C`: -8.64%.
In the case of `CC(CCC(=O)O)C1CCC2C3CC(O)C4CC(O)CC[C@]4(C)C3CCC12C` (stereo partly drawn) it was 7.43%.

Source of the values: PubChem BioAssay (NCATS).
